This note sets out measurements from PubChem BioAssay (EPA / NIEHS).

Experiment [1] in a line: CCTE_Harrill_HTTr_Viability_MCF7: CCTE's 6-hour Cell Viability Assessment for the High-Throughput Transcriptomics (HTTr) Platform, in MCF-7 cells cultured in DMEM + 10% fetal bovine serum, Harrill Lab (AID 2284010). The method, boiled down: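 Eight-point concentration series, six-hour exposure. Propidium iodide exclusion imaged to assess membrane integrity as a cytotoxicity readout; bidirectional fitting was done with DMSO as negative control and activity baseline.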

The nature of experiment [2]: CCTE_Harrill_HTTr_Apoptosis_MCF7: CCTE's 6-hour Apoptosis Assessment for the High-Throughput Transcriptomics (HTTr) Platform, in MCF-7 cells cultured in DMEM + 10% fetal bovine serum, Harrill Lab (AID 2284011). The method, boiled down: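 High-content imaging of CellEvent Caspase 3/7 Green signal follows a six-hour exposure, with eight concentrations per chemical. MCF-7 cells grown in DMEM plus 10% fetal bovine serum; activity fitted in both directions against DMSO.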

A short description of experiment [3]: CCTE_Harrill_HTTr_CellCount_MCF7: CCTE's Cell Proliferation Assessment for the High-Throughput Transcriptomics (HTTr) Platform, Harrill Lab (AID 2284012; active = hit-call score of the fitted dose curve at least 0.9, where 1 is the maximum;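 also: count of Hoechst-stained nuclei per well by high-content imaging in MCF-7 cells; cells exposed to compound for six hours; intended direction is loss of nuclei count meaning fewer cells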). The method, boiled down:
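For this full-screen endpoint, MCF-7 cultures received eight compound dilutions for six hours. Well nuclei counts from Hoechst imaging were analyzed relative to DMSO.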

In experiment [4] the target is Ratio of Nucleoli Translocation and Cytoplasm, AR (gene 367) (UniProt P10275). As to the kind of experiment: UPITT_HCI_U2OS_AR_TIF2_Nucleoli_Cytoplasm_Ratio_Agonist: University of Pittsburgh U2OS Androgen Receptor-Transcriptional Intermediary Factor 2 (AR-TIF2) Agonism High Content Imaging Assay for Ratio of Nucleoli Translocation and Cytoplasm (AID 2284000; active = hit-call score of the fitted dose curve at least 0.9, where 1 is the maximum;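 also: hits raise the red nucleolar to cytoplasm ratio above vehicle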). A digest of the protocol:
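Human osteosarcoma U2OS line, AR-RFP plus TIF2-GFP; compounds 0.195–50 uM final, 0.5% DMSO. Readout: nucleolar/cytoplasmic RFP ratio by HCI, positive direction vs DMSO baseline.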

Experiment [5] has the same target. In words: UPITT_HCI_U2OS_AR_TIF2_Nucleoli_Cytoplasm_Ratio_Antagonist: University of Pittsburgh U2OS Androgen Receptor-Transcriptional Intermediary Factor 2 (AR-TIF2) Antagonism High Content Imaging Assay for Ratio of Nucleoli Translocation and Cytoplasm (AID 2283999; active = hit-call score of the fitted dose curve at least 0.9, where 1 is the maximum;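 also: antagonists lower the DHT-driven ratio of nucleolar to cytoplasmic red signal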). The method, boiled down: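 This antagonist-mode endpoint tracks AR-RFP localisation, the nucleolus-to-cytoplasm intensity ratio, in TIF2-GFP-coexpressing U2OS cells. DMSO stays at or below 0.5%; testing spans 20 uM single-dose and 0.195–50 uM series, with DHT setting the activity baseline.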

A short description of experiment [6]: CCTE_Shafer_MEA_acute_spike_number: CCTE's Neural Acute Assay for Total Number of Spikes, Shafer Lab (AID 2284008).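 As to AC50: curve fitted for decrease in spike count so AC50 reflects inhibitors.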 A digest of the protocol: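 Total spike count from 40 min recordings before and during compound exposure (0.03-40 uM), given as per-well percent change. Cortical cultures from rat, DIV 13 or 15, 37 C; adaptive detection threshold 8x rms noise.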

A short description of experiment [7]: CCTE_Shafer_MEA_acute_firing_rate_mean: CCTE's Neural Acute Assay for Mean Firing Rate, Shafer Lab (AID 2284009).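 Also: analyzed for loss of signal so actives lower firing rate relative to DMSO.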 A digest of the protocol: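 Rat cortical neuron cultures matured to DIV 13 or 15, equilibrated 20 min at 37 C, then recorded 40 min for baseline. Compound (0.03-40 uM) added and a further 40 min recorded; percent change in mean firing rate calculated per well.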

The nature of experiment [8]: CCTE_Shafer_MEA_acute_burst_number: CCTE's Neural Acute Assay for Single-Electrode Bursts, Shafer Lab (AID 2284013). A digest of the protocol: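 Percent change in single-electrode burst number per well, from 40-min recordings taken before and after adding compound (0.03-40 uM) to primary rat cortical neurons on MEA plates at DIV 13 or 15, 37 C.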
A short description of experiment [9]: CCTE_Shafer_MEA_acute_burst_duration_mean: CCTE's Neural Acute Assay for Mean Burst Duration, Shafer Lab (AID 2284014).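 Also: hits are decreases in mean burst duration relative to DMSO controls.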 A digest of the protocol:
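Rat cortical cultures, DIV 13/15; 40 min baseline, then 40 min with compound (0.03-40 uM), 37 C. Spikes: 300-5000 Hz band-pass, 8x rms threshold. Read-out: % change in mean single-electrode burst duration, DMSO-referenced, loss direction.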

The nature of experiment [10]: CCTE_Shafer_MEA_acute_per_burst_spike_number_mean: CCTE's Neural Acute Assay for Average Number of Spikes Per Burst, Shafer Lab (AID 2284015).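 Also: hits are decreases in mean spikes per burst versus baseline.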 A digest of the protocol: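 Percent change in mean spikes per single-electrode burst is compared between a 40 min baseline and a 40 min recording with compound (0.03-40 uM). Cultures were rat cortical neurons on MEA plates at DIV 13 or 15, recorded at 37 C, with DMSO as the negative control.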

The nature of experiment [11]: CCTE_Shafer_MEA_acute_interburst_interval_mean: CCTE's Neural Acute Assay for Mean Interburst Interval, Shafer Lab (AID 2284016).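 Also: percent change of mean interburst interval versus each well's own pre-dose baseline; curves fitted for decrease in interburst interval relative to DMSO.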 A digest of the protocol: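 Percent change in mean single-electrode interburst interval was calculated per well from 40 min recordings before and after compound (0.03-40 uM). Recordings were made at 37 C on rat cortical cultures at DIV 13 or 15, with spikes detected at 8x rms threshold.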

Experiment [12] can be described thus: CCTE_Shafer_MEA_acute_burst_percentage_mean: CCTE's Neural Acute Assay for Percentage of Spikes in a Burst, Shafer Lab (AID 2284017). The method, boiled down: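 Well-level mean burst percentage from a 40-min recording after compound (0.03-40 uM) expressed as percent change from a 40-min baseline at 37C. Cultures: primary rat cortical neurons on MEA, dosed on DIV 13 or 15; fitted downward relative to DMSO.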

Experiment [13] in a line: CCTE_Shafer_MEA_acute_burst_percentage_std: CCTE's Neural Acute Assay for Standard Deviation of Burst Percentage, Shafer Lab (AID 2284018).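 Also: fitted in the negative direction so actives lower burst percentage SD.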 The method, boiled down: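 Rat primary cortical neurons on 48-well MEAs, DIV 13 or 15, 37 C. 40-min baseline then 40-min recording with compound (0.03-40 uM); well-level SD of per-electrode burst spike percentage, expressed as percent change from baseline.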

Experiment [14] is described as follows: CCTE_Shafer_MEA_acute_per_network_burst_spike_number_mean: CCTE's Neural Acute Assay for Average Number of Spikes in a Network Burst, Shafer Lab (AID 2284019). The method, boiled down:
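Rat cortical cultures, DIV 13/15; spike threshold 8x rms noise, 300-5000 Hz band-pass, 12.5 kHz sampling; wells need >/= 10 active electrodes. Compound 0.03-40 uM, 40 min, 37 C; % change vs own baseline, DMSO negative control.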

The nature of experiment [15]: CCTE_Shafer_MEA_acute_per_network_burst_spike_number_std: CCTE's Neural Acute Assay for Standard Deviation of Number of Spikes in a Network Burst, Shafer Lab (AID 2284020).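 Also: fitted for decrease in spike-number SD versus DMSO so actives lower it.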 A digest of the protocol: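 Rat cortical cultures, DIV 13/15, 37 C; 20-min stabilisation, 40-min baseline, compound 0.03-40 uM, 40-min re-record. Spikes detected at 8x rms noise (300-5000 Hz band-pass). Readout: % change from baseline in per-burst spike-number SD.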

The nature of experiment [16]: CCTE_Shafer_MEA_acute_per_network_burst_electrodes_number_mean: CCTE's Neural Acute Assay for Mean Number of Electrodes in a Network Burst, Shafer Lab (AID 2284021).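 Also: curves fitted for decreases only so hits reduce electrodes per burst.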 The method, boiled down: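 Percent change from baseline was computed as mean electrode count per network burst, comparing 40 min recordings before and during compound (0.03-40 uM) exposure. Cultures were rat cortical neurons at DIV 13 or 15, recorded on MEAs at 37 C with an adaptive 8x rms threshold.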

The nature of experiment [17]: CCTE_Shafer_MEA_acute_network_burst_percentage: CCTE's Neural Acute Assay for Percentage of Network Bursts, Shafer Lab (AID 2284022).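 Also: curves fitted for loss so actives lower network burst percentage.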 A digest of the protocol:
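Network burst percentage (spikes in network bursts divided by total spikes) recorded at 37 C over 40 min baseline and 40 min after compound, 0.03-40 uM, in rat cortical cultures at DIV 13 or 15. Analysed as percent change from baseline versus DMSO.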

Experiment [18] can be described thus: CCTE_Shafer_MEA_acute_cross_correlation_area: CCTE's Neural Acute Assay for Area of Cross Correlation, Shafer Lab (AID 2284024).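 Also: area under pooled inter-electrode spike cross-correlation near zero lag as percent change from own baseline; curves fitted for loss of cross-correlation area so actives lower synchrony.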 A digest of the protocol:
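Percent change in well-wide cross-correlation area (window around zero lag) between 40 min baseline and 40 min post-compound recordings, 37 C; rat cortical cultures on MEA at DIV 13 or 15, dosed 0.03-40 uM, wells needing >/= 10 active electrodes.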

Experiment [19] concerns the target Estrogen receptor (Homo sapiens) (UniProt P03372). In words: CCTE_Deisenroth_AIME_96WELL_LUC_Active: CCTE's 96-well Estrogen Receptor Transactivation Assay with AIME metabolic competence (ERTA luciferase; metabolism positive), Deisenroth Lab (AID 2284023; active = hit-call score of the fitted dose curve at least 0.9, where 1 is the maximum). A digest of the protocol: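 Metabolism-positive mode: induced rat hepatic S9 in alginate microspheres conditions test solutions (0.002 - 200 uM, 10 points) for 2 hours. VM7Luc4E2 ER luciferase reporter cells then exposed 24 h; positive-direction fit against 17beta-estradiol, n=4 typical.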

For experiment [20] the target is unchanged. As to the kind of experiment: CCTE_Deisenroth_AIME_96WELL_LUC_Inactive: CCTE's 96-well Estrogen Receptor Transactivation Assay without AIME metabolic competence (ERTA luciferase; metabolism negative), Deisenroth Lab (AID 2284025; active = hit-call score of the fitted dose curve at least 0.9, where 1 is the maximum). The method, boiled down: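 Metabolism-negative arm: chemicals (0.002–200 uM, 10 points) incubated 2 h with alginate-water microspheres, then medium moved onto VM7Luc4E2 cells for 24 h luciferase read-out. Positive direction vs 17beta-estradiol; n≥4 experiments.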

Inconclusive results are not listed. Calls of active or inactive are those of the source. The calls were made as follows, unless noted: active = hit-call score of the fitted dose curve at least 0.9, where 1 is the maximum; inactive = score below 0.9.

Chain of Ratio of Nucleoli Translocation and Cytoplasm, AR (gene 367) (P10275 whole entry, looked up): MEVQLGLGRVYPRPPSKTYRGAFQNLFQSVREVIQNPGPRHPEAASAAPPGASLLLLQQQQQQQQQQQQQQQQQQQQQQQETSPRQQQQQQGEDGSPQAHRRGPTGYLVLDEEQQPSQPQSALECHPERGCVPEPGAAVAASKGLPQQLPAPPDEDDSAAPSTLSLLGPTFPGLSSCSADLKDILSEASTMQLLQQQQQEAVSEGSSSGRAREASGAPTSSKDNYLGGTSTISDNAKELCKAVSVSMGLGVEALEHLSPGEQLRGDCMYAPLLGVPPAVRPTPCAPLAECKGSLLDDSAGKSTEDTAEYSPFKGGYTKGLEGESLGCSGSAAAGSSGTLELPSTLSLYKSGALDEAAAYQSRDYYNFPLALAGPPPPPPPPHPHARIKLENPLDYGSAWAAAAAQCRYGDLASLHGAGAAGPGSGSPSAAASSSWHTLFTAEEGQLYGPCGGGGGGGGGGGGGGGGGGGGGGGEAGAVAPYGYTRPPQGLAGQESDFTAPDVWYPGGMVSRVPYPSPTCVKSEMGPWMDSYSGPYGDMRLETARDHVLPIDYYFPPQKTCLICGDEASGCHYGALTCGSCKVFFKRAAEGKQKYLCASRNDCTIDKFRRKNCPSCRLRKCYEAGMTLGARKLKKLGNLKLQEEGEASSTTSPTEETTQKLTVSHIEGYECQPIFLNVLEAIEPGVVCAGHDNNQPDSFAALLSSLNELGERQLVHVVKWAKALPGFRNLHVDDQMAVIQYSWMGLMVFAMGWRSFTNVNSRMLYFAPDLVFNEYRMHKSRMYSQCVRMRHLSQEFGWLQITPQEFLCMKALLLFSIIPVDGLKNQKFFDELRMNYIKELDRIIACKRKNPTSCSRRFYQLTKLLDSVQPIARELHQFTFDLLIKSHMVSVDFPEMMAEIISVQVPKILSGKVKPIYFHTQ
Chain of Estrogen receptor (Homo sapiens) (P03372 whole entry, looked up): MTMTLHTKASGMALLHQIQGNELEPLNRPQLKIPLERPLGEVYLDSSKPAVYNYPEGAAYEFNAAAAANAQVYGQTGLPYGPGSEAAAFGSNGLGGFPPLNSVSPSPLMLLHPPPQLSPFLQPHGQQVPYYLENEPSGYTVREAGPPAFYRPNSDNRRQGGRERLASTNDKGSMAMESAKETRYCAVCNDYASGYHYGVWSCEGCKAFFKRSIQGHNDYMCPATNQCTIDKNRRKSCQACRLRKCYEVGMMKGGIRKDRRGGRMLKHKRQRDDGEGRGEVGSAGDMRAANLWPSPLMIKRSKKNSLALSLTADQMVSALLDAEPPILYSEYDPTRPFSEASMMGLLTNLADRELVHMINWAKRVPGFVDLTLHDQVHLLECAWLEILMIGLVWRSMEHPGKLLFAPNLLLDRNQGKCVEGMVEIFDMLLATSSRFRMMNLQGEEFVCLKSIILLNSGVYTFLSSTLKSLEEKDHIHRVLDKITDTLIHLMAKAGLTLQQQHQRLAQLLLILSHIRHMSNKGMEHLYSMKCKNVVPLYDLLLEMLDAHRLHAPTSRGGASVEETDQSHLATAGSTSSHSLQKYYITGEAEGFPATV

`CCCCCC=O`: the outcome in [1] and in experiment [2] was inactive.

`CCCCCCCOC(=O)c1ccccc1C(=O)OCCCCCCC`: the result in [1], in [2] and in experiment [3] was inactive.

For the compound `CCN(Cc1cccc(S(=O)(=O)O)c1)c1ccc(C(=C2C=CC(=[N+](CC)Cc3cccc(S(=O)(=O)O)c3)C=C2)c2ccc(O)cc2S(=O)(=O)[O-])cc1`, the outcome in experiment [1], in experiment [2] and in experiment [3] was inactive.

As for `OC[C@@H](O)[C@@H](O)[C@H](O)[C@@H](O)CO`, the result in [1], in [2] and in [3] was inactive.

As to `CC(CCl)OP(=O)(OC(C)CCl)OC(C)CCl` (configuration not stated), the result in experiment [1], in experiment [2] and in experiment [3] was inactive.

`O=S(=O)(O)c1ccc2ccccc2c1`: the outcome in [1] and in [2] was inactive.

As for `CCCCCCC(C)OC(=O)CCCCC(=O)OC(C)CCCCCC` (configuration not stated), in experiment [4], the outcome was inactive.

Regarding `CCCCCCOC(=O)c1ccccc1O`, the outcome in experiment [5], in [4], in [6], in experiment [7], in [8] and in experiment [9] was inactive. In addition, the compound was classed as inactive in experiment [10], in experiment [11], in experiment [12], in experiment [13], in experiment [14] and in experiment [15]. The compound was called inactive in experiment [16], in experiment [17] and in experiment [18].

Take `CC/C=C\CCOC(C)=O`: the result in experiment [1] and in experiment [2] was inactive.

Regarding `[Co]`, the result in experiment [4] was inactive.

As for `C1COCCN1`, the result in experiment [1] and in experiment [2] was inactive.

Take `C#C[C@]1(O)CC[C@H]2[C@@H]3CCc4cc(OC)ccc4[C@H]3CC[C@@]21C`: the result in experiment [1], in experiment [2] and in [3] was inactive. The concentration at half-maximal activity (AC50) in [19] was 0.1 nM (active); in experiment [20], 0.372 nM (active).

Consider `CNC(=S)NC`, for which the result in experiment [5], in experiment [1], in experiment [2] and in experiment [3] was inactive.

Regarding `CCCCC(CC)COP(=O)(O)OCC(CC)CCCC` (configuration not stated), the AC50 in [6] was 6.52 nM (active); in experiment [7], 6.51 nM (active); in experiment [8], 3 nM (active); in experiment [18] it was 8.23 nM (active). Besides, the call in experiment [9], in experiment [10], in experiment [11], in experiment [12], in [13] and in experiment [14] was inactive. The call in [15], in experiment [16] and in experiment [17] was inactive.

For `CN(C)Cc1ccccc1O`, the outcome in experiment [5] and in experiment [4] was inactive.

For the compound `CC(Cc1ccc(O)c(O)c1)C(C)Cc1ccc(O)c(O)c1` (configuration not stated), the outcome in [1], in experiment [2] and in [3] was inactive.

Turning to `Nc1ccc(S(=O)(=O)Nc2nccs2)cc1`, the outcome in experiment [1], in experiment [2] and in experiment [3] was inactive.

By AC50 is commonly meant the concentration giving half of the maximal activity seen.
